Assay outcomes: PubChem, National Center for Advancing Translational Sciences (NCATS)
A selection: hits, their analogues and other compounds. The true share with any hit is near 7.6%.
SW480 rerep = A quantitative high throughput screen for small molecules that induce DNA re-replication in SW480 colon adenocarcinoma cells. AID 624297, 2012. Potency, µM (titrated, usually from 46.1 µM), without a hit: at the top dose re-replication activation, most hits filed as activators. SW480 DNA re-replication, Hoechst DNA content imaging, 48 h. 1.8% of 340,000 active; note: potency is the fitted concentration of half-maximal effect; % of control where 0% means no effect; nearly all actives have a fitted effect of over 55% in size
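Quantitative HTS format with DMSO vehicle controls; 48 hr drug incubation at 37 C, then 40 min Hoechst staining and scanning imager measurement at 405 nm excitation.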
KCNH2 3.1 inh = qHTS for Inhibitors of KCHN2 3.1: Mutant qHTS. U2OS KCNH2 3.1, thallium flux FluxOr; active compounds read low. activity change, % (tested at about 1.8 µM). 0.95% of 340,000 active. AID 720553, 2013;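 active = maximum activity change below -70%; inconclusive = maximum activity change from -70% to -50%; inactive = maximum activity change above -50%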;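 note: thallium influx rate constant from kinetic fluorescence after stimulation buffer; % is set by controls: 0 for no effect and ±100 for the full control effect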
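Virally transduced U2OS (3.1 isoform, 4 h infection in dark at RT) → overnight 37 C → FluxOr + Red40 in HBSS/HEPES, 45 min → stimulation buffer, 2 min kinetic read → rate constant vs DMSO controls.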
KCNH2 WT inh = qHTS for Inhibitors of KCHN2 3.1: Wildtype qHTS | activity change, % at 1.84 µM | Voltage-gated inwardly rectifying potassium channel KCNH2 (Homo sapiens), Q12809 | 0.37% of 340,000 active | U2OS, BacMam KCNH2, thallium flux FluxOr; active compounds read low | AID 720551, 2013;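 active = maximum activity change below -70%; inconclusive = maximum activity change between -70% and -50%; inactive = maximum activity change above -50%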; note: % is set by controls: 0 for no effect and ±100 for the full control effect
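U2OS cells were transduced with wild-type KCNH2 virus (2.03 x 10^8 / mL) for 4 h at room temperature, then cultured overnight at 37 C. Thallium flux was read with FluxOr dye. Rate constants were normalized to DMSO controls.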
KB-3-1 tox = qHTS assay for MDR1-selective chemotherapeutics: Primary screen using the parental adenocarcinoma cell KB-3-1; AID 1347075, 2019; KB-3-1 viability, CellTiter-Glo ATP luminescence, 72 h; 1.4% of 400,000 active; Potency, µM (series often up to 46.1 µM), actives largely listed as cytotoxic; note: potency is the fitted concentration of half-maximal effect; % is set by controls: 0 for no effect and ±100 for the full control effect; nearly all actives have a fitted effect of over 60% in size
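Multi-concentration cytotoxicity screen in KB-3-1 cells grown in DMEM lacking phenol red with 10% FBS. After 72 h at 37 °C with compound, ATP-dependent luminescence was recorded.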
KB-V1 cytotox = qHTS assay for MDR1-selective chemotherapeutics: Primary screen using the drug-selected MDR subline cells KB-V1; KB-V1 MDR cells viability, CellTiter-Glo, 72 h; Potency, µM (series often up to 46.1 µM), actives largely listed as cytotoxic; 3.4% of 400,000 active; AID 1347076, 2019; note: potency is the fitted concentration of half-maximal effect; % is set by controls: 0 for no effect and ±100 for the full control effect; nearly all actives have a fitted effect of over 60% in size
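Drug-selected KB-V1 cells, grown in DMEM lacking phenol red with 10% FBS, receive compound titrations; after three days at 37 degrees C, surviving cell ATP is quantified by CellTiter-Glo luminescence and responses normalized and curve-fitted.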
MCF10A rereplic = A quantitative high throughput screen for small molecules that induce DNA re-replication in MCF 10a normal breast cells | MCF 10A DNA re-replication, Hoechst nuclear intensity, 48 h | Potency, µM (highest dose often 46.1 µM), without a hit: top-dose activity, positive = re-replication, hits mostly activators | 2.9% of 350,000 active | AID 624296, 2012; note: potency is the fitted concentration of half-maximal effect; % of control where 0% means no effect; nearly all actives have a fitted effect of over 50% in size
Active calls of the source: *; [ ] = dose if it differs, or a comment. Unless noted, calls come from the whole dose curve; as a rule, active = well fitted curve in the direction sought with a large enough effect; inconclusive = small, poorly fitted or top-dose-only effect, or another doubt; inactive = no such curve, though single readings can be large; an effect the other way counts as inactive or inconclusive.

How did CCN(CC)CCCN1C(=O)c2oc3ccccc3c(=O)c2C1c1cccnc1 (centres undefined) do in these assays?
SW480 rerep: -7%; KCNH2 3.1 inh: 1; KCNH2 WT inh: 0; KB-3-1 tox: inactive; KB-V1 cytotox: inactive; MCF10A rereplic: 21%

How did CCc1nnnn1-c1ccc([N+](=O)[O-])cc1C do in these assays?
SW480 rerep: -5%; KCNH2 3.1 inh: -5; KCNH2 WT inh: 5; KB-3-1 tox: inactive; KB-V1 cytotox: inactive; MCF10A rereplic: -8%

How did COC(=O)CC(=O)CSc1nc2c(cc1C#N)CCC2 do in these assays?
SW480 rerep: inconclusive; KCNH2 3.1 inh: 21; KCNH2 WT inh: -8; KB-3-1 tox: inactive; KB-V1 cytotox: inconclusive; MCF10A rereplic: 1.6µM*

What do the screens show for `S=C(NC1CC1)N1CCCc2ccccc21`?
SW480 rerep: -16%; KCNH2 3.1 inh: -11; KCNH2 WT inh: 9; KB-3-1 tox: inactive; KB-V1 cytotox: inactive; MCF10A rereplic: -35%

What do the screens show for `N#CCCN(C(=O)COC(=O)C1=NNC(=O)CC1)c1ccccc1`?
SW480 rerep: -102%; KCNH2 3.1 inh: -21; KCNH2 WT inh: -9; KB-3-1 tox: inactive; KB-V1 cytotox: inactive; MCF10A rereplic: 5%

How did Cc1ccc(CCNC(=O)c2cc3sccc3n2Cc2ccc(C)cc2)cc1 do in these assays?
KB-3-1 tox: inactive; KB-V1 cytotox: inactive

Results for CCOC(=O)c1[nH]c(C(=O)O)c(CCN(CC)CC)c1C ?
SW480 rerep: 9%; KCNH2 3.1 inh: 2; KCNH2 WT inh: -5; KB-3-1 tox: inactive; KB-V1 cytotox: inactive; MCF10A rereplic: -7%

How did COc1ccccc1C(=O)NNc1ncc(C)s1 do in these assays?
SW480 rerep: -9%; KCNH2 3.1 inh: -2; KCNH2 WT inh: -1; KB-3-1 tox: inactive; KB-V1 cytotox: inactive; MCF10A rereplic: inconclusive

What do the screens show for `Cc1cccc(NC(=O)CNC(=O)CCNC(=O)c2ccc(C(C)(C)C)cc2)c1C`?
SW480 rerep: 5%; KCNH2 3.1 inh: 12; KCNH2 WT inh: 0; KB-3-1 tox: inactive; KB-V1 cytotox: inactive; MCF10A rereplic: inconclusive

Results for CC(C)c1nc(N2CCN(C(=O)c3ccco3)CC2)c2c3c(sc2n1)CCCC3 ?
SW480 rerep: -2%; KCNH2 3.1 inh: -16; KCNH2 WT inh: 0; KB-3-1 tox: inactive; KB-V1 cytotox: inactive; MCF10A rereplic: -2%

What do the screens show for `Cc1ccc(N/C(SCc2ccccc2C)=C(/C#N)C(=O)NCc2ccco2)cc1C`?
SW480 rerep: 3%; KCNH2 3.1 inh: 4; KCNH2 WT inh: 2; KB-3-1 tox: inconclusive; KB-V1 cytotox: 12µM*; MCF10A rereplic: inconclusive

What do the screens show for `C=CCN1N=C(/C=C/c2ccc(OC)cc2)CCC1=O`?
SW480 rerep: 3%; KCNH2 3.1 inh: 12; KCNH2 WT inh: -11; KB-3-1 tox: inactive; KB-V1 cytotox: inconclusive; MCF10A rereplic: 1%

What do the screens show for `O=C(CCc1ccccc1)NC(=S)Nc1cccc(Br)c1`?
SW480 rerep: 0%; KCNH2 3.1 inh: -14; KCNH2 WT inh: 16; KB-3-1 tox: inactive; KB-V1 cytotox: inactive; MCF10A rereplic: 16µM*

What do the screens show for `CCN(CCCNC(=O)Cn1ncc2c(=O)oc3ccccc3c21)c1cccc(C)c1`?
SW480 rerep: -2%; KCNH2 3.1 inh: -180*; KCNH2 WT inh: -165*; KB-3-1 tox: inactive; KB-V1 cytotox: inactive; MCF10A rereplic: inconclusive

What do the screens show for `O=C(N/N=C/c1ccc(O)cc1O)c1ccc(NC(=O)C2CCCCC2)cc1`?
SW480 rerep: 16µM*; KCNH2 3.1 inh: -3; KCNH2 WT inh: -6; KB-3-1 tox: inconclusive; KB-V1 cytotox: inactive; MCF10A rereplic: inconclusive

Results for Cc1[nH]c2ccccc2c1C(=O)c1cc(Cc2ccccc2)sc1N ?
KB-3-1 tox: 21µM*; KB-V1 cytotox: 18µM*

Results for C=CCN1N=C(/C=C/c2ccc(C)cc2)CCC1=O ?
SW480 rerep: 90%; KCNH2 3.1 inh: -108*; KCNH2 WT inh: 2; KB-3-1 tox: inconclusive; KB-V1 cytotox: inconclusive; MCF10A rereplic: -63%

Results for O=C(CSC1=N/C(=C/c2ccc(Cl)c(Cl)c2)C(=O)N1c1ccccc1F)NC1CC1 ?
SW480 rerep: inconclusive; KCNH2 3.1 inh: -21; KCNH2 WT inh: -1; KB-3-1 tox: inactive; KB-V1 cytotox: 15µM*; MCF10A rereplic: 15µM*

Results for CSc1nc(-c2ccc(N(C)C)cc2)c(C#N)c(=O)n1C ?
SW480 rerep: 7.3µM*; KCNH2 3.1 inh: 12; KCNH2 WT inh: 5; KB-3-1 tox: inactive; KB-V1 cytotox: inactive; MCF10A rereplic: 12µM*

How did OC(CNCCC1C=Nc2ccccc21)Cn1c2ccc(Cl)cc2c2cc(Cl)ccc21 (centres undefined) do in these assays?
SW480 rerep: inconclusive; KCNH2 3.1 inh: -37; KCNH2 WT inh: -4; KB-3-1 tox: inconclusive; KB-V1 cytotox: inconclusive; MCF10A rereplic: 5.2µM*
